Measurements taken from PubChem BioAssay (NCATS).
Results filed as inconclusive are left out. Activity calls are given as the source filed them. Unless noted, calls come from the whole dose curve; as a rule, active = well fitted curve in the direction sought with a large enough effect; inconclusive = small, poorly fitted or top-dose-only effect, or another doubt; inactive = no such curve, though single readings can be large; an effect the other way counts as inactive or inconclusive.

Legend:
[1] = NS1 protein of Zika virus - qHTS assay to identify small molecule inhibitors in human HEK 293 cells (AID 1347053); note: series mostly up to about 46 µM; nearly all actives have a fitted effect of over 55% in size
Procedure, shortened: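 Read-out is a two-antibody TR-FRET for ZIKV NS1, normalized between uninfected cells and infected cells. Compound added 1 h before MR766 infection at MOI 0.5; human HEK 293 cells incubated 24 h, 37 C.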

[2] = qHTS of pediatric cancer cell lines to identify multiple opportunities for drug repurposing: Primary screen for TC32 cells (AID 1347089); note: nearly all actives have a fitted effect of over 60% in size
Procedure, shortened: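 Measured quantity: luminescence from CellTiter-Glo, reflecting metabolically active TC32 cells following 48 h of compound. Curves came straight from multi-point titrations, with 8 or 11 points in primary and 11 in confirmatory screening.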

[3] = qHTS of pediatric cancer cell lines to identify multiple opportunities for drug repurposing: Primary screen for DAOY cells (AID 1347090); note: series mostly up to about 46 µM; nearly all actives have a fitted effect of over 55% in size
Procedure, shortened: (§1)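 Viability measured as metabolically active cells via CellTiter-Glo luminescence following 48 hours of compound exposure, 11-point dilutions in confirmatory testing. 500-1,000 cells/well plated 5 hours before dosing; controls were DMSO and 2.3 µM bortezomib.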

[4] = qHTS of pediatric cancer cell lines to identify multiple opportunities for drug repurposing: Primary screen for SJ-GBM2 cells (AID 1347091)
Procedure, shortened: as §1

[5] = qHTS of pediatric cancer cell lines to identify multiple opportunities for drug repurposing: Primary screen for A673 cells (AID 1347092); note: nearly all actives have a fitted effect of over 45% in size
Procedure, shortened: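 Cells are plated, rested 5 h, dosed by pintool, incubated 48 h, then lysed with CellTiter-Glo and read by luminescence. DMSO is the neutral control; bortezomib at 2.3 uM final is the positive control.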

[6] = qHTS of pediatric cancer cell lines to identify multiple opportunities for drug repurposing: Primary screen for SK-N-MC cells (AID 1347093); note: series mostly up to about 46 µM
Procedure, shortened: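 Metabolically active cells were quantified by ATP-dependent luminescence (CellTiter-Glo, 15 min at room temperature) following 48 h treatment. Cells had been plated at 500-1,000 per well and settled for 5 h beforehand.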

[7] = qHTS of pediatric cancer cell lines to identify multiple opportunities for drug repurposing: Primary screen for BT-37 cells (AID 1347094); note: series mostly up to about 57 µM
Procedure, shortened: (§2)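 CRCs from 8- or 11-point titrations (lowest final 0.59 nM NPC, 0.78 nM MIPE). Cell viability: CellTiter-Glo after 48 h incubation, 15 min room-temperature development, luminescence imaging.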

[8] = qHTS of pediatric cancer cell lines to identify multiple opportunities for drug repurposing: Primary screen for NB-EBc1 cells (AID 1347095)
Procedure, shortened: as §2

[9] = qHTS of pediatric cancer cell lines to identify multiple opportunities for drug repurposing: Primary screen for U-2 OS cells (AID 1347096); note: nearly all actives have a fitted effect of over 50% in size
Procedure, shortened: (§3)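 Viability after 48 h compound treatment at 37C, 500-1,000 cells/well, read as ATP luminescence with CellTiter-Glo. Primary screens used 11-point (MIPE, 0.78 nM-46 µM) or 8-point (NPC, 0.59 nM-46 µM) final concentrations; follow-up screens used 11-point dilutions.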

[10] = qHTS of pediatric cancer cell lines to identify multiple opportunities for drug repurposing: Primary screen for Saos-2 cells (AID 1347097); note: nearly all actives have a fitted effect of over 40% in size
Procedure, shortened: as §2

[11] = qHTS of pediatric cancer cell lines to identify multiple opportunities for drug repurposing: Primary screen for SK-N-SH cells (AID 1347098);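 note: DMSO served as neutral control and bortezomib at 2.3 µM as positive control; nearly all actives have a fitted effect of over 65% in size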
Procedure, shortened: (§4)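 Cells (500-1,000/well) rested 5 h, then received compounds for 48 h; metabolically active cells were measured by CellTiter-Glo luminescence. Final concentrations spanned up to 46 µM (MIPE, 11-point) or 0.59 nM-46 µM (NPC, 8-point) in primary screens, 11-point in follow-ups.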

[12] = qHTS of pediatric cancer cell lines to identify multiple opportunities for drug repurposing: Primary screen for NB1643 cells (AID 1347099); note: nearly all actives have a fitted effect of over 50% in size
Procedure, shortened: as §2

[13] = qHTS of pediatric cancer cell lines to identify multiple opportunities for drug repurposing: Primary screen for LAN-5 cells (AID 1347100)
Procedure, shortened: as §3

[14] = qHTS of pediatric cancer cell lines to identify multiple opportunities for drug repurposing: Primary screen for BT-12 cells (AID 1347101); note: nearly all actives have a fitted effect of over 25% in size
Procedure, shortened: as §4

[15] = qHTS of pediatric cancer cell lines to identify multiple opportunities for drug repurposing: Primary screen for Rh18 cells (AID 1347102); note: nearly all actives have a fitted effect of over 65% in size
Procedure, shortened: as §3

[16] = qHTS of pediatric cancer cell lines to identify multiple opportunities for drug repurposing: Primary screen for OHS-50 cells (AID 1347103); note: nearly all actives have a fitted effect of over 40% in size
Procedure, shortened: as §4

[17] = target: T1, Tyrosine-protein phosphatase non-receptor type substrate 1 (Homo sapiens) + Leukocyte surface antigen CD47 (Homo sapiens) (UniProt P78324+Q08722); test: CD47-SIRPalpha protein protein interaction - LANCE assay qHTS validation (AID 1347057; active = well fitted curve in the direction sought with a large enough effect in the signal ratio, with a control signal flat, not every such curve was filed as active; the % refers to the signal ratio; note: series mostly up to about 38 µM)
Procedure, shortened: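 Inhibition of soluble CD47/SIRPalpha ectodomain association by titrated compounds, measured as 665/615 nm time-resolved FRET ratio after sequential 30 min room-temperature incubations.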

[18] = target: T1, Tyrosine-protein phosphatase non-receptor type substrate 1 (Homo sapiens) + Leukocyte surface antigen CD47 (Homo sapiens); test: CD47-SIRPalpha protein protein interaction - Alpha assay qHTS validation (AID 1347059);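 note: bead proximity luminescence from CD47 binding SIRPalpha after compound preincubation with SIRPalpha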
Procedure, shortened: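 SIRPalpha-biotin 25 nM + cpd, 30 min RT, dark; add CD47-His 12.5 nM, 30 min; add Ni-NTA/SAV beads 10 ug/mL, 30 min; AlphaScreen. Buffer PBS pH 7.4 + 0.05% IGEPAL CA-630. Non-biotinylated SIRPalpha as control inhibitor.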

[19] = target: Parathyroid hormone/parathyroid hormone-related peptide receptor (Homo sapiens) (UniProt Q03431); test: qHTS for PTHR1 Agonists: Optimization Screen against the NCGC LOPAC library (AID 1347079);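 note: GloSensor cAMP luminescence in HEK-293 GP2 cells expressing human PTHR1 with IBMX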
Procedure, shortened: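 Signal increase flags agonism. GP2 cells, derived from HEK-293, express human PTHR1 and a GloSensor cAMP construct.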

[20] = target: T1, Tyrosine-protein phosphatase non-receptor type substrate 1 (Homo sapiens) + Leukocyte surface antigen CD47 (Homo sapiens); test: CD47-SIRPalpha protein protein interaction - HTRF assay qHTS validation (AID 1347058; active = well fitted curve in the direction sought with a large enough effect in the signal ratio, not every such curve was filed as active; the % refers to the signal ratio; note: series mostly up to about 38 µM)
Procedure, shortened: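 Soluble extracellular domains (6His-CD47, Avi-tag-biotinylated SIRPalpha) in PBS pH 7.4 with 0.05% IGEPAL CA-630. Compounds were preincubated 30 min at RT with CD47 and anti-His-Eu, then SIRPalpha and SAV-XL665 were added. TR-FRET 665/615 ratio.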

Measured: Potency

T1 sequence (P78324 whole entry, looked up, the tested form may be a part): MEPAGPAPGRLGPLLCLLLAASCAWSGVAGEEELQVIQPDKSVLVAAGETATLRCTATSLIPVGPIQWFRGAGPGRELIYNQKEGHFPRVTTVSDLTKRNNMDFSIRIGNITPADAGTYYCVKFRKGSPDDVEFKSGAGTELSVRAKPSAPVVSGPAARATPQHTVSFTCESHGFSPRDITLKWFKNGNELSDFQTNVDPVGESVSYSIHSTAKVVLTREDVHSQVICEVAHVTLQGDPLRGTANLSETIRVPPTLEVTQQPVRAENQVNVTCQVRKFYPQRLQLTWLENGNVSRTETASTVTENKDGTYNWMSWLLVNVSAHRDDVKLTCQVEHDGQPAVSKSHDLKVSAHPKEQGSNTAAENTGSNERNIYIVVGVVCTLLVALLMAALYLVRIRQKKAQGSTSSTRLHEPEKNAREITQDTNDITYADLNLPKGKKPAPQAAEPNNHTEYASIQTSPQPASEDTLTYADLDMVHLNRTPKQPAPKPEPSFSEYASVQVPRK
T1 sequence (Q08722 whole entry, looked up, the tested form may be a part): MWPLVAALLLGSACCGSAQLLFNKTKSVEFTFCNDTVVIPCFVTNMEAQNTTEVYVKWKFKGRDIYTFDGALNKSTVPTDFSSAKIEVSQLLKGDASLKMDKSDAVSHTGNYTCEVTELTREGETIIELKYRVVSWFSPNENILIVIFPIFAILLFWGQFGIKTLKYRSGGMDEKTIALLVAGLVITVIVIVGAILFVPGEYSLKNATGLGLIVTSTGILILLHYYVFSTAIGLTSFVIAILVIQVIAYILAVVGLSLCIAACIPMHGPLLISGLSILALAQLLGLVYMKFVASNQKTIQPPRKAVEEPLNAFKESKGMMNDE
Sequence of Parathyroid hormone/parathyroid hormone-related peptide receptor (Homo sapiens) (Q03431 whole entry, looked up): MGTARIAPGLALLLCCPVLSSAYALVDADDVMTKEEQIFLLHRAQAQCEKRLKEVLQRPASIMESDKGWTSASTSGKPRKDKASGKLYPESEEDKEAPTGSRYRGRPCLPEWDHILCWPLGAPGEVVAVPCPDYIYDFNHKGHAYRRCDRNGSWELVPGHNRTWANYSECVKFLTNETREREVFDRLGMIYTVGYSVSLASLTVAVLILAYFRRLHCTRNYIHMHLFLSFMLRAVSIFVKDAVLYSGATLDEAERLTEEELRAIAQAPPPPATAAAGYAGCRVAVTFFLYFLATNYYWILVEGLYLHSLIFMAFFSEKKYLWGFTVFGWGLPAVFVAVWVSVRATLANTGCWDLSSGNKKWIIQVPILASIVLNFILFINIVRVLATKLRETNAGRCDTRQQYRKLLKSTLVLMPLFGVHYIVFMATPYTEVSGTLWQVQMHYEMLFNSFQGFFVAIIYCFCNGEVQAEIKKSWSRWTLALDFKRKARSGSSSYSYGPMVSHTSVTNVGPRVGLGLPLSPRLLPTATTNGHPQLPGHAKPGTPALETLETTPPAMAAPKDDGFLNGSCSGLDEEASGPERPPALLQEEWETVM

CCCCC(CC)COC(=O)c1ccc(N(C)C)cc1 (stereo unspecified)
not listed: [16] | [17] | [18] | [19] | [20]
inactive: all other assays above

C=CCN1CCc2nc(N)sc2CC1
not listed: [17] | [18] | [19] | [20]
inactive: all other assays above

CCCCCCCCOc1ccc(C(=O)c2ccccc2)c(O)c1
not listed: [17] | [18] | [19] | [20]
inactive: all other assays above

COc1ccc(C(=O)c2ccccc2)c(O)c1
not listed: [17] | [18] | [19] | [20]
inactive: all other assays above

NS(=O)(=O)c1ccc(Cl)c(S(N)(=O)=O)c1
not listed: [17] | [18] | [19] | [20]
inactive: all other assays above

O=C(O)c1ccc(S(=O)(=O)N(Cl)Cl)cc1
not listed: [17] | [18] | [19] | [20]
inactive: all other assays above

NCCNc1cccc2ccccc12
not listed: [17] | [18] | [19] | [20]
inactive: all other assays above

COc1ccc2c(c1)c1c3n2CCN(C)C3=NCC1
not listed: [16] | [17] | [18] | [19] | [20]
inactive: all other assays above

CC1=C(C(=O)O)N2C(=O)[C@@H](NC(=O)[C@H](N)c3ccccc3)[C@H]2SC1
not listed: [17] | [18] | [19] | [20]
inactive: all other assays above

C[N+]1(C)CCC(=C(c2ccccc2)c2ccccc2)CC1
not listed: [16] | [17] | [18] | [19] | [20]
inactive: all other assays above

Nc1ccc(S(=O)(=O)Nc2cnc3ccccc3n2)cc1
not listed: [16] | [17] | [18] | [19] | [20]
inactive: all other assays above

COP(=O)(OC)OC(c1ccc(Cl)cc1)P(=O)(OC)OC (stereo unspecified)
not listed: [16] | [17] | [18] | [19] | [20]
inactive: all other assays above

NC(N)=NCc1cccc(I)c1
inactive: [1] | [17] | [18] | [19]

COc1ccc(CCN(C)CCCN2CCc3cc(OC)c(OC)cc3CC2=O)cc1OC
not listed: [16] | [17] | [18] | [19] | [20]
inactive: all other assays above

CN=C(N)NCCC[C@H](N)C(=O)O
inactive: [1] | [17] | [20] | [18] | [19]

CC(=O)O[C@]1(C(C)=O)CC[C@H]2[C@@H]3C=C(C)C4=CC(=O)CC[C@]4(C)[C@H]3CC[C@@]21C
not listed: [16] | [17] | [18] | [19] | [20]
inactive: all other assays above

Cc1cccc(C)c1NC(=O)CN1CCCC1
not listed: [16] | [17] | [18] | [19] | [20]
inactive: all other assays above
